Laboratory results taken from ChEMBL document CHEMBL1157539, “Thousands of chemical starting points for antimalarial lead identification” (Nature, 2010).

Tests used:
Type in all cases: functional
Plasmodium falciparum [1] = assay: GSK_TCMDC: Inhibition of Plasmodium falciparum 3D7 in whole red blood cells, using parasite LDH activity as an index of growth. Test compounds present at 2uM
Plasmodium falciparum [2] = assay: GSK_TCMDC: Inhibition of Plasmodium falciparum Dd2 in whole red blood cells, using parasite LDH activity as an index of growth. Test compounds present at 2uM
HepG2 = assay: GSK_TCMDC: Percent inhibition of human HepG2 cell line. Test compounds present at 10uM.

Structure (SMILES)	Inhibition (Plasmodium falciparum [1])	Inhibition (Plasmodium falciparum [2])	Inhibition (HepG2)
Cc1cc(Nc2cccc(Cl)c2)nc2ccc(NC(=O)c3ccc(=O)[nH]c3)cc12	100%	23%	12%
COc1ccc(C2C(C(=O)Nc3ccc(C)c(F)c3)c3cc(OC)c(OC)cc3C(=O)N2C)cc1 (stereo not given)	81%	26%	6%
Cc1cccc2nc(-c3cccc(-c4ccc(C(=O)NCCc5ccc(O)c(=O)[nH]5)cc4)c3)[nH]c12	85%	30%	20%
COc1ccc(C=NNc2cc(C)nc3ccc(OC)cc23)c(OC)c1	100%	95%	23%
Cl.O=C(Nc1ccc(C2=NC3CCCCC3N2)cc1)Nc1ccc(C2=NC3CCCCC3N2)cc1 (stereo not given)	88%	76%	7%
NC1=NC(c2ccccc2)(c2ccccc2)C(=O)N1CCCCc1ccccn1	94%	56%	10%
Cc1[nH]cnc1CSCCNC(=N)NCCCCCCCCNC(=N)NCCSCc1nc[nH]c1C.Cl	96%	95%	24%
COc1ccc(CCNCCCCNCCc2ccc(OC)c3ccccc23)c2ccccc12.CS(=O)(=O)O	100%	33%	100%
O=C(/C=C/c1ccc(Cl)c(Cl)c1)NCCCCCCN1CCN(C(=O)Nc2ccc(OC(F)F)cc2)CC1	91%	15%	44%
CC(=O)N(C)C1CCN(Cc2ccc(-c3cccc(-c4nc5cc(F)ccc5[nH]4)c3)cc2)C1.O=C(O)C(F)(F)F (stereo not given)	100%	79%	28%
